Read-out in test [1]: solute carrier (SLC10A1), SLC10A1 (gene 6554)
Put plainly: LTEA_HepaRG_SLC10A1: Life Technologies and Expression Analysis (LTEA) Assay for solute carrier (SLC10A1) using HepaRG (AID 2283657; active = hit-call score of the fitted dose curve at least 0.9, where 1 is the maximum; inactive = score below 0.9). As to conditions: mRNA level, 48 h; actives raise or lower the signal. The gist of the method:
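SLC10A1 transcript measured by TaqMan qRT-PCR, housekeeping-normalised, after 48 h chemical treatment of human HepaRG cells. Eight concentrations (half-log, max 100 uM, 0.5% DMSO vehicle) in duplicate; fitted bidirectionally against DMSO baseline.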

Read-out in test [2]: matrix metalloproteinase-1 (MMP1), MMP1 (gene 4312)
The test can be described thus: LTEA_HepaRG_MMP1: Life Technologies and Expression Analysis (LTEA) Assay for matrix metalloproteinase-1 (MMP1) using HepaRG (AID 2283658; active = hit-call score of the fitted dose curve at least 0.9, where 1 is the maximum; inactive = score below 0.9). The settings on record: mRNA level, 48 h; actives raise or lower the signal. In short, it runs like this: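 Differentiated human HepaRG cells, 48 h post-plating in serum-free induction medium, were exposed 48 h to eight half-log concentrations topping at 100 uM in 0.5% DMSO, duplicate. MMP1 mRNA measured by Fluidigm TaqMan qRT-PCR, normalized to ACTB, GAPDH, POLR2A; bidirectional fits versus DMSO.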

Read-out in test [3]: xenobiotic metabolism (CYP1A1), CYP1A1 (gene 1543)
The test can be described thus: CLD_CYP1A1_6hr: CellzDirect (CLD) Gene Expression Assay for xenobiotic metabolism (CYP1A1) at 6 hours (AID 2283661).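 For AC50: potency for transcript induction above DMSO vehicle baseline.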 The gist of the method:
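Read-out 6 h post-dose: qNPA chemiluminescent quantitation of transcript induction against 0.2% DMSO. Cells were cultured primary human hepatocytes from two separate donor preparations; phase-contrast morphology annotated apparent cytotoxicity.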

Test [4] can be described thus: Tanguay_ZF_120hpf_TR_legacy: (Legacy) Oregon State University Tanguay Lab 120 Hour Post-fertilization zebrafish Assay for Touch Response (AID 2283667). The gist of the method:
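Binary touch-response endpoint in larvae at 120 hpf after static waterborne exposure from embryo stage (28°C, 0.64% DMSO vehicle, 5 uM trimethyltin chloride as positive control); embryos dead at 24 or 120 hpf excluded; fitted as gain versus DMSO.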

Read-out in test [5]: Cytochrome P450 (CYP24A1_1), CYP24A1 (gene 1591)
Put plainly: LTEA_HepaRG_CYP24A1_1: Life Technologies and Expression Analysis (LTEA) Assay for Cytochrome P450 (CYP24A1_1) using HepaRG (AID 2283671; active = hit-call score of the fitted dose curve at least 0.9, where 1 is the maximum; inactive = score below 0.9). The settings on record: mRNA level, 48 h; actives raise or lower the signal. The gist of the method: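 Differentiated human HepaRG cells were exposed in duplicate for 48 h in serum-free induction medium to eight concentrations (top 100 uM, half-log steps, 0.5% DMSO). CYP24A1 mRNA was quantified by TaqMan qRT-PCR, normalized to ACTB, GAPDH and POLR2A, and fitted bidirectionally versus DMSO.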

Read-out in test [6]: glucuronosyltransferase (UGT1A1), UGT1A1 (gene 54658)
The test can be described thus: CLD_UGT1A1_6hr: CellzDirect (CLD) Gene Expression Assay for glucuronosyltransferase (UGT1A1) at 6 hours (AID 2283672). The gist of the method:
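UGT1A1 mRNA induction, read by quantitative nuclease protection assay, 6 h after dosing primary human hepatocytes (two donors, 0.2% DMSO vehicle). Gain of signal fitted relative to vehicle.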

A short description of test [7]: CCTE_Padilla_ZF_144hpf_TERATOSCORE: (Legacy) CCTE's 144 Hour Post-fertilization zebrafish Assay Teratoscore, Padilla Lab (AID 2283679; active = hit-call score of the fitted dose curve at least 0.9, where 1 is the maximum; inactive = score below 0.9;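 for AC50: zebrafish embryos with chorions exposed by immersion from 6-8 hpf to 5 dpf with daily renewal; teratogenicity score from eye scoring of death hatching and malformations at 144 hpf; higher score means more developmental defects relative to DMSO baseline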). The gist of the method: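 Larvae scored by eye at 144 hpf for death, hatching and malformations after a day in clean Hanks'. Before that, daily-renewed exposure at 80 uM (0.4% DMSO, 26C) from roughly 6-8 hpf through 5 dpf, 4 embryos per chemical.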

Read-out in test [8]: HMG-CoA synthase (HMGCS2), HMGCS2 (gene 3158)
Put plainly: CLD_HMGCS2_6hr: CellzDirect (CLD) Gene Expression Assay for HMG-CoA synthase (HMGCS2) at 6 hours (AID 2283682).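 Note: actives raise HMGCS2 transcript above the 0.2% DMSO vehicle baseline.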 The gist of the method:
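HMGCS2 transcript induction read by quantitative nuclease protection with chemiluminescence, 6 h after dosing of primary human hepatocytes. Baseline was 0.2% DMSO vehicle; phase-contrast morphology gave a yes/no cytotoxicity annotation.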

Read-out in test [9]: ABC Transporter (ABCB1), ABCB1 (gene 5243)
The test can be described thus: CLD_ABCB1_6hr: CellzDirect (CLD) Gene Expression Assay for ABC Transporter (ABCB1) at 6 hours (AID 2283659).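 Note: hits raise ABCB1 transcript above the DMSO vehicle baseline.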 In short, it runs like this: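 ABCB1 transcript measured by quantitative nuclease protection assay, chemiluminescent read-out, 6 h after dosing human hepatocyte cultures (0.2% DMSO vehicle, daily redosing). Activity fitted as increase over DMSO baseline; cytotoxicity flagged by phase-contrast morphology.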

Read-out in test [10]: Broad substrate specificity ATP-binding cassette transporter ABCG2 (Homo sapiens) (UniProt Q9UNQ0)
The test can be described thus: CLD_ABCG2_6hr: CellzDirect (CLD) Gene Expression Assay for ABC Transporter (ABCG2) at 6 hours (AID 2283660). In short, it runs like this:
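ABCG2 mRNA induction measured by qNPA chemiluminescence in human primary hepatocyte cultures, 6 h post-dose. Chemicals tested at several concentrations against a 0.2% DMSO vehicle; positive-direction fit relative to DMSO.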

Test [11] concerns Thyroperoxidase (TPO), gene 54314. The test can be described thus: CCTE_Simmons_AUR_rTPO: CCTE's Amplex UltraRed Assay for Thyroperoxidase (TPO) Inhibition, Simmons Lab (AID 2283662).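 For AC50: potency for loss of signal meaning inhibition of peroxidase activity.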 The gist of the method:
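Rat thyroid microsomal TPO + 25 uM AUR in 200 mM K phosphate; cpd 5 nM–87.5 uM [final], 8 conc, 0.5% DMSO; 300 uM H2O2 starts rxn; 37C dark 30 min; endpoint FI 544/590 nm; n=3.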

Read-out in test [12]: Glyceraldehyde-3-phosphate dehydrogenase (Homo sapiens) (UniProt P04406)
Put plainly: CLD_GAPDH_6hr: CellzDirect (CLD) Gene Expression Assay for Baseline Control (Glyceraldehyde 3-phosphate dehydrogenase) at 6 hours (AID 2283681).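 Note: active means increased signal relative to DMSO vehicle.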 The gist of the method: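 GAPDH baseline-control readout from qNPA (S1 nuclease digestion, probe hybridization, chemiluminescence) in lysates of cultured human hepatocytes harvested 6 h post-dosing. Chemicals tested at multiple concentrations versus 0.2% DMSO vehicle; microscopy-based cytotoxicity flagged yes/no.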

Read-out in test [13]: xenobiotic metabolism (CYP1A2), CYP1A2 (gene 1544)
The test can be described thus: CLD_CYP1A2_6hr: CellzDirect (CLD) Gene Expression Assay for xenobiotic metabolism (CYP1A2) at 6 hours (AID 2283663).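 For AC50: potency is for induction meaning a rise in mRNA above DMSO.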 The gist of the method:
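mRNA levels quantified by quantitative nuclease protection assay with chemiluminescence, 6 h after dosing human primary hepatocyte cultures (two donors) across several concentrations, vehicle 0.2% DMSO. Induction fitted upward versus DMSO; phase-contrast cytotoxicity annotated.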

Read-out in test [14]: sulfotransferase (SULT2A), SULT2A1 (gene 6822)
The test can be described thus: CLD_SULT2A_6hr: CellzDirect (CLD) Gene Expression Assay for sulfotransferase (SULT2A) at 6 hours (AID 2283669).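 Note: hits raise transcript level above the DMSO vehicle baseline.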 The gist of the method: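 Measured 6 h after dosing, SULT2A1 mRNA in human hepatocyte lysates was quantified by S1 nuclease protection with chemiluminescent detection. Increases fitted against 0.2% DMSO vehicle baseline; phase-contrast cytotoxicity recorded yes/no.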

Read-out in test [15]: Cytochrome P450 2B6 (Homo sapiens) (UniProt P20813)
The test can be described thus: CLD_CYP2B6_6hr: CellzDirect (CLD) Gene Expression Assay for xenobiotic metabolism (CYP2B6) at 6 hours (AID 2283677).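 Note: actives raise CYP2B6 transcript above DMSO baseline so AC50 marks an inducer.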 The gist of the method: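 CYP2B6 transcript levels, read by chemiluminescent qNPA, were fitted for increase versus DMSO baseline; cultured human liver hepatocytes from two donor preparations were harvested 6 h after exposure to test chemicals at multiple concentrations.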

Read-out in test [16]: Cytochrome P450 3A4 (Homo sapiens) (UniProt P08684)
Put plainly: CLD_CYP3A4_6hr: CellzDirect (CLD) Gene Expression Assay for xenobiotic metabolism (CYP3A4) at 6 hours (AID 2283680). In short, it runs like this:
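CYP3A4 mRNA induction, 6 h after dosing of cultured primary human hepatocytes from two donors, read by quantitative nuclease protection (qNPA, chemiluminescence). Vehicle 0.2% DMSO as baseline; morphology-based cytotoxicity annotated yes/no.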

Read-out in test [17]: alkyl and aryl transferase (GSTA2), GSTA2 (gene 2939)
Put plainly: CLD_GSTA2_6hr: CellzDirect (CLD) Gene Expression Assay for alkyl and aryl transferase (GSTA2) at 6 hours (AID 2283666). The gist of the method:
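GSTA2 transcript induction at 6 h, quantified by nuclease protection (qNPA) with chemiluminescent detection, in human liver primary hepatocytes exposed to several compound concentrations with 0.2% DMSO as baseline; phase-contrast morphology annotated apparent cytotoxicity.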

Read-out in test [18]: xenobiotic metabolism (CYP1A1), CYP1A1 (gene 1543)
Put plainly: CLD_CYP1A1_24hr: CellzDirect (CLD) Gene Expression Assay for xenobiotic metabolism (CYP1A1) at 24 hours (AID 2283673).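 Note: CYP1A1 mRNA level by quantitative nuclease protection with chemiluminescence.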 The gist of the method: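 Transcript levels were read at 24 h by qNPA chemiluminescence in human liver primary cells. Cells got daily fresh dosing at multiple concentrations (vehicle 0.2% DMSO). Induction fitted upward against DMSO; phase-contrast cytotoxicity annotated.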

Test [19] is described as follows: CLD_ACTIN_6hr: CellzDirect (CLD) Gene Expression Assay for Baseline Control (Actin) at 6 hours (AID 2283676).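 Note: active means increased actin mRNA relative to DMSO vehicle.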 In short, it runs like this: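 Baseline actin transcript level measured by qNPA (S1 nuclease protection, chemiluminescence) in human hepatocyte cultures 6 h after chemical exposure; 0.2% DMSO vehicle as reference, cytotoxicity noted from morphology.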

Inconclusive results are not listed. Active and inactive are the calls of the source. Rule for the calls, unless noted: active = hit-call score of the fitted dose curve at least 0.9, where 1 is the maximum; inconclusive = response in the unintended direction; inactive = score below 0.9.

By AC50 is commonly meant the concentration at which the activity in the assay is half-maximal.

Chain of Glyceraldehyde-3-phosphate dehydrogenase (Homo sapiens) (P04406 whole entry, looked up): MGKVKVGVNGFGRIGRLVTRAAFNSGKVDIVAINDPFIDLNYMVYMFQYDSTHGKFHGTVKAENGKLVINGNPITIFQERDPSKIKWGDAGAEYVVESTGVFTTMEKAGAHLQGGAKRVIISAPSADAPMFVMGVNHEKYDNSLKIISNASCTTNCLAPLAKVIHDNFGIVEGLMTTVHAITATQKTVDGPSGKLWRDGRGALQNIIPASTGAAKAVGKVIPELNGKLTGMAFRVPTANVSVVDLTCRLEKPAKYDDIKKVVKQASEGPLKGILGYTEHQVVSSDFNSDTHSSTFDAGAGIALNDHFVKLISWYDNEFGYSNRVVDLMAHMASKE
Chain of Broad substrate specificity ATP-binding cassette transporter ABCG2 (Homo sapiens) (Q9UNQ0 whole entry, looked up): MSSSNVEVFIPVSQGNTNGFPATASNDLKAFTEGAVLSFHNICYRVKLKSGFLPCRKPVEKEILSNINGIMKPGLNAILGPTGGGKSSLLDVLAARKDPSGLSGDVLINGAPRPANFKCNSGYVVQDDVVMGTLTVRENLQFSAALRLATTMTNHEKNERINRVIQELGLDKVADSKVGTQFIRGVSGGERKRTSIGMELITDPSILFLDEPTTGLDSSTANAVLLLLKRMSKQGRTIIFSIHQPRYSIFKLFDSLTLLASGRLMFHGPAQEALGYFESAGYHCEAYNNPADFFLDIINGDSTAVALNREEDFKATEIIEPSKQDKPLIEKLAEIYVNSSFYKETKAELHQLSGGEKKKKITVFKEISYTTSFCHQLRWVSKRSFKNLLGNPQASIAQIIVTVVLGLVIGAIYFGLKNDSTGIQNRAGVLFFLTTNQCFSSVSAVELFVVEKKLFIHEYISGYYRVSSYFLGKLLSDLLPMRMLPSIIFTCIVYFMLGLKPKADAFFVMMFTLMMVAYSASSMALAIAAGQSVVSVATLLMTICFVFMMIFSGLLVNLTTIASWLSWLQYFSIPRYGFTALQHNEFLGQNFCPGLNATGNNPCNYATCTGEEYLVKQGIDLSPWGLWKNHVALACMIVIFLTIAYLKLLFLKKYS
Chain of Cytochrome P450 3A4 (Homo sapiens) (P08684 whole entry, looked up): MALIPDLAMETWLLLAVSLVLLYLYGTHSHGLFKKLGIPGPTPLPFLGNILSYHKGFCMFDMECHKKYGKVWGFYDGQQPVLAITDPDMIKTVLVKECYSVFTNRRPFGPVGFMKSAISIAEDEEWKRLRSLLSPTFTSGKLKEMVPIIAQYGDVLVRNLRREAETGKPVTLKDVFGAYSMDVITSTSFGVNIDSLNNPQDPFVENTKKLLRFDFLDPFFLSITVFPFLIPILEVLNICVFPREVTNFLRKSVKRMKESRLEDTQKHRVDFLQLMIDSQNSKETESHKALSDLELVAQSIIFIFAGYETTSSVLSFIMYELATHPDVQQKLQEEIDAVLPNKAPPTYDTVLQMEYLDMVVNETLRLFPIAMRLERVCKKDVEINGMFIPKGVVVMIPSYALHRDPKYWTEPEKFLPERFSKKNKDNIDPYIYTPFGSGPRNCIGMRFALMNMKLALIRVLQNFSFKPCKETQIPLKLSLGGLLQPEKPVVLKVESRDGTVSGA

In the case of `CCC(C)n1c(=O)[nH]c(C)c(Br)c1=O` (stereo not drawn), the AC50 in test [1] is 21 µM (active); in test [3], 7.21 µM (active). For the same molecule, the call in test [2], in [4], in test [5], in [6], in test [7] and in test [8] was inactive.

Consider `COc1ccc(-c2ccccc2)cc1NNC(=O)OC(C)C`, for which the outcome in test [9], in [10], in test [4], in [6], in [12] and in [8] was inactive. Besides, the AC50 in test [3] was 0.429 µM (active); in test [11], 1.84 µM (active); in test [7] it was 17.8 µM (active).

Regarding `CC(C)(C)C(=O)C(Oc1ccc(Cl)cc1)n1cncn1` (stereo not drawn), the result in test [9], in test [10], in [4], in test [14], in test [6] and in [12] was inactive. In addition, the AC50 in test [3] is 3.97 µM (active); in [13], 12.4 µM (active); in test [7], 17.4 µM (active).

With `CCOc1nc(F)cc2nc(S(=O)(=O)Nc3c(Cl)cccc3Cl)nn12`, the call in [9], in [10], in test [3], in test [4], in test [6] and in [7] was inactive. Also, the molecule was called inactive in test [16] and in test [8]. Moreover, the AC50 in [11] is 26.5 µM (active); in [15], 14.4 µM (active).

Consider `O=C1C2CC=CCC2C(=O)N1SC(Cl)(Cl)Cl` (stereo not drawn), for which the molecule was classed as inactive in test [9], in test [10], in [17], in test [4], in [18] and in [12]. For the same molecule, the AC50 in [7] is 1.96 µM (active).

Turning to `CCOP(=S)(OCC)Oc1nc(Cl)n(C(C)C)n1`, the concentration at half-maximal activity (AC50) in test [1] is 30.4 µM (active); in test [3], 2.55 µM (active); in test [11], 31.2 µM (active); in [13] it was 2.78 µM (active); in test [15], 0.511 µM (active); in test [7], 57.2 µM (active). The molecule was classed as inactive in test [2], in [9], in test [10], in test [4], in test [5] and in test [6].

Regarding `C=CCOC(=O)C(C)(C)OC(=O)c1cc(-n2c(=O)cc(C(F)(F)F)n(C)c2=O)ccc1Cl`, the result in [9], in test [10], in test [3], in test [13], in test [14] and in [6] was inactive. The call in test [12] and in test [8] was inactive. In addition, the values for the AC50 in test [7] and in [16] were 0.00588 µM (active) and 0.29 µM (active), respectively.

On to `CC1(C)CCC(=Cc2ccc(Cl)cc2)C1(O)Cn1cncn1` (stereo not drawn), for which the outcome in [9], in [10], in [13], in [4], in [14] and in test [6] was inactive. The result in test [19] was inactive. For the same molecule, the AC50 is 0.00693 µM (active) in test [3] and 253 µM (active) in [7].

Regarding `COCC(C)N(C(=O)CCl)c1c(C)csc1C` (stereo not drawn), the result in [9], in test [10], in test [3], in [13], in test [6] and in test [18] was inactive. Moreover, the result in test [12] was inactive. Further, the figures for the AC50 in test [4] and in [7] were 26.3 µM (active) and 60.8 µM (active), respectively.

`Cc1cnc(C2=NC(C)(C(C)C)C(=O)N2)c(C(=O)O)c1` (stereo not drawn): the molecule was classed as inactive in test [9], in [10], in test [3], in test [11], in test [13] and in test [4]. The call in test [6], in [7], in test [12] and in [8] was inactive.

These data come from PubChem BioAssay (EPA / NIEHS).
